# “And” between values parts separate entries of the source, which are not always exact repeats. Equal entries are not always repeated. Results filed as inconclusive are left out. Entries that show only a call come without a potency. More than one record can exist for a structure, and the calls need not agree. The source made the active and inactive calls. Unless noted, the call rests on the fitted dose curve; in most records, active means well fitted curve in the direction sought with a large enough effect; inconclusive means small, poorly fitted or top-dose-only effect, or another doubt; inactive means no such curve, though single readings can be large; an effect the other way counts as inactive or inconclusive.
# Columns and labels:
# [1] = qHTS Assay for Identification of Small Molecule Antagonists for NFkB Signaling Pathway (AID 895; active means well fitted inhibition curve with a large enough effect in the signal ratio, with a control signal flat, not every such curve was filed as active; the % refers to the signal ratio; further: potency means the concentration at half of the fitted maximal effect); conditions: NFkB beta-lactamase reporter cells, FRET ratio 460/530, stimulated with 10 pM TNF alpha; series mostly up to 38.3 µM
# Summary of the method: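 ME-180 NFkB-bla cells (beta-lactamase under NFkB response element), plated overnight, treated with compound then 10 pM TNF alpha (about EC50) for 5 hrs at 37 C. LiveBLAzer FRET read at 460/530 nm emission, 405 nm excitation.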
# [2] = qHTS Assay for Identification of Small Molecule Agonists for Thrombopoietin (TPO) Signaling Pathway (AID 917); conditions: TPO signaling pathway reporter cells, agonist qHTS, stimulated with TPO at its EC50; series mostly up to 38.5 µM; further: potency means the concentration at half of the fitted maximal effect
# Summary of the method: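 Luciferase reporter (Glycoprotein IIb promoter) in IL-3-deprived Ba/F3 cells carrying human TPO receptor; compounds co-added with 26 pM TPO, incubated 24 h, 37 C. Steadylite luminescence measured after 10 min.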
# [3] = biological target: Muscarinic acetylcholine receptor M1 (Rattus norvegicus) (UniProt P08482); experiment: qHTS Assay for Antagonists of Acetylcholine Muscarinic M1 Receptor: Kinetic Measurement of Intracellular Calcium Response (AID 943); conditions: M1-expressing cells, kinetic intracellular calcium fluorescence; series mostly up to 35.3 µM; further: nearly all actives have a fitted effect of over 75% in size; further: potency means the concentration at half of the fitted maximal effect
# Summary of the method: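 Read-out: peak over basal Fluo-4 fluorescence, kinetic at 1 Hz for 4 min after EC80 carbachol (100 nM final). Rat M1-CHO cells, dye loaded 1 h at 37C, compound added 10 min before agonist.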
# [4] = biological target: Muscarinic acetylcholine receptor M1 (Rattus norvegicus) (UniProt P08482); experiment: qHTS Assay for Antagonists of Acetylcholine Muscarinic M1 Receptor: Measurement of IP-One Response (AID 944); conditions: CHO-M1 cells, IP-One HTRF, antagonist mode; series mostly up to 46.1 µM; further: nearly all actives have a fitted effect of over 75% in size; further: potency means the concentration at half of the fitted maximal effect
# Summary of the method: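 Read-out: HTRF competition between d2-IP1 and Eu-cryptate anti-IP1 antibody, emission 620 and 665 nm. Stimulus was carbachol, EC80 (200 nM), for 30 min in M1-CHO cells (rat receptor), after 10 min compound pre-treatment.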
# [5] = Confirmation and Secondary Assay for Modulators of Hemoglobin Beta Chain Splicing at IVS2 654 locus (AID 910); conditions: HeLa EGFP-654 splicing reporter, GFP fluorescence, 48 h; series mostly up to 46.1 µM;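 further: HeLa cells stably carrying EGFP split by mutant beta-globin IVS2-654 intron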
# Summary of the method: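 HeLa cells stably expressing EGFP interrupted by β-globin IVS2-654 intron, seeded overnight in Opti-MEM/2% FCS, then treated 2 days at 37 °C. Restored splicing read as total peak GFP intensity per well by laser scanning cytometry (488 nm excitation, 500–520 nm emission); 500 nM antisense PNA as control.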
# [6] = Confirmation and Secondary Assay for Modulators of Hemoglobin Beta Chain Splicing at IVS2 705 locus (AID 930); conditions: HeLa EGFP-705 splicing reporter, GFP fluorescence, 48 h; series mostly up to 46.1 µM;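 further: HeLa cells stably expressing the EGFP-705 splicing reporter; GFP fluorescence per well restored by corrected splicing of the IVS2-705 intron in EGFP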
# Summary of the method: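 First, HeLa EGFP-705 cells are seeded at 500/well in Optimem with 2% FCS and left overnight. Next, compound or DMSO is added for 2 days. Finally wells are laser-scanned and total peak GFP intensity scored.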
# [7] = biological target: Cytochrome P450 2C19 (Homo sapiens) (UniProt P33261); experiment: qHTS Assay for Inhibitors and Substrates of Cytochrome P450 2C19 (AID 899); conditions: recombinant CYP2C19, luciferin-H EGE luminescence; series mostly up to 57.1 µM; further: nearly all actives have a fitted effect of over 60% in size; further: potency means the concentration at half of the fitted maximal effect
# Summary of the method: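 Luminescent read-out of luciferin formed from Luciferin-H EGE (10uM, equal to KM). Enzyme 5nM in 50mM KPO4; compound added, 10 min at 37C, then NADPH regenerating system for 60 min at 37C. Full inhibition defined by 57uM ketoconazole.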
# [8] = qHTS Assay for Identification of Small Molecule Agonists for Hypoxia Response Element Signaling Pathway (AID 914; active means well fitted activation curve with a large enough effect in the signal ratio, with a control signal flat, not every such curve was filed as active; the % refers to the signal ratio); conditions: ME-180 (cervical carcinoma) HRE-bla reporter, beta-lactamase ratio, CoCl2, 17 h; activation: stronger effect = higher value
# Summary of the method: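 Positive modulation of EC50 CoCl2-induced hypoxia response element signaling is measured in ME-180 cells with a beta-lactamase reporter. Compounds are titrated, incubation runs 17 hours, and %Activity derives from the blue/green ratio.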
# Cytochrome P450 2C19 (Homo sapiens), sequence (P33261 whole entry, looked up): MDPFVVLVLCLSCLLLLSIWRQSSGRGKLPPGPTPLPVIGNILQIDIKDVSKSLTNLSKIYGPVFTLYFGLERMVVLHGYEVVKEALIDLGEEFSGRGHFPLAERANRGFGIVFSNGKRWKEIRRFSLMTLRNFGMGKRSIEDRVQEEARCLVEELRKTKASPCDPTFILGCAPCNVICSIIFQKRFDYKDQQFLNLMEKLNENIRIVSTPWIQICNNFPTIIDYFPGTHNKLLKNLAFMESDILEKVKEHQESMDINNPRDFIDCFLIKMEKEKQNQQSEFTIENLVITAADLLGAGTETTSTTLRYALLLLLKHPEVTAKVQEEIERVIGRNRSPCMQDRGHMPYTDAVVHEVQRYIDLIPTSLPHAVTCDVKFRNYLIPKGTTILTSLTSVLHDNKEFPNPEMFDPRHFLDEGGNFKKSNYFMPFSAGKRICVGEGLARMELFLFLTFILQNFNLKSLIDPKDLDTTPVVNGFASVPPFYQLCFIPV
# Muscarinic acetylcholine receptor M1 (Rattus norvegicus), sequence (P08482 whole entry, looked up): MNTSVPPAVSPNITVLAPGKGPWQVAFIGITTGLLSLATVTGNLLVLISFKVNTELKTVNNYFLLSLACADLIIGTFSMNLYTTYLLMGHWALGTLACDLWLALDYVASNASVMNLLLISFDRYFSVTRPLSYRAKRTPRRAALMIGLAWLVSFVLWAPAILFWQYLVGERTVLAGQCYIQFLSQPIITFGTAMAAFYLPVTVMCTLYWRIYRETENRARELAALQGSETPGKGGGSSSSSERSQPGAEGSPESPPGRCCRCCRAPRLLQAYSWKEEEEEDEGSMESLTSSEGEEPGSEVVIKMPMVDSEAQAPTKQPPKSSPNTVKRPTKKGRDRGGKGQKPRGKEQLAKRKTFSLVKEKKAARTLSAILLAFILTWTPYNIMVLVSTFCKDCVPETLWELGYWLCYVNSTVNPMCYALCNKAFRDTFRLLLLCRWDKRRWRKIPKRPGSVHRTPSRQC
structure (smiles),measurement,setting,value
NC(=Nc1ccccc1)NC(=O)c1nc(Cl)c(N)nc1N,Potency,[1],7.94 µM (active)
same,Potency,[2],2.51 µM (active)
CCC(=O)N1CCN(C(=O)c2ccccc2)CC1,Potency,[1],inactive
same,Potency,[2],inactive
same,Potency,[3],inactive
C=CC[C@H](N)C(=O)O,Potency,[1],inactive
same,Potency,[3],inactive
same,Potency,[4],inactive
CCCCCCCCCCCCCCSCC(=O)O,Potency,[1],inactive
same,Potency,[2],inactive
same,Potency,[4],inactive
N#CC(C#N)=C(N)/C(C#N)=C/c1ccc(O)cc1,Potency,[1],inactive
same,Potency,[2],inactive
same,Potency,[3],inactive
same,Potency,[4],inactive
Cc1ccc2c(c1)C(N1CCN(C)CC1)=Nc1cccnc1N2,Potency,[1],11.2 µM (active)
same,Potency,[2],inactive
same,Potency,[3],35.5 nM (active)
same,Potency,[4],79.4 nM (active)
Cc1nc(N=Nc2cc(S(=O)(=O)O)c3cc([N+](=O)[O-])cc(S(=O)(=O)O)c3c2)c(COP(=O)(O)O)c(C=O)c1O,Potency,[1],inactive
same,Potency,[4],inactive
Nc1ccc(-c2ccc3ccccc3n2)cc1,Potency,[1],inactive
same,Potency,[4],inactive
COc1ccccc1N1CCN(CCCNc2c(C)c(=O)n(C)c(=O)n2C)CC1,Potency,[1],inactive
same,Potency,[2],inactive
C#CCn1c(=O)c2c(ncn2C)n(C)c1=O,Potency,[1],inactive
same,Potency,[2],inactive
same,Potency,[3],inactive
same,Potency,[4],inactive
NS(=O)(=O)c1cccc2c1c([N+](=O)[O-])cc1nc(O)c(O)nc12,Potency,[1],inactive
same,Potency,[2],inactive
same,Potency,[3],inactive
COc1ccc(-c2ccc(N)[n+](CCCC(=O)O)n2)cc1,Potency,[1],inactive
same,Potency,[2],inactive
same,Potency,[3],inactive
same,Potency,[4],inactive
COc1cc2c(CCNC(C)=O)c[nH]c2cc1O,Potency,[1],inactive
same,Potency,[2],inactive
same,Potency,[3],inactive
same,Potency,[4],inactive
c1ccc2nc(C3=NCCN3)ccc2c1,Potency,[1],inactive
same,Potency,[2],inactive
N#Cc1cc2nc(O)c(O)nc2cc1[N+](=O)[O-],Potency,[1],inactive
same,Potency,[2],inactive
same,Potency,[3],inactive
Cc1nc(N=Nc2ccc(S(=O)(=O)O)cc2S(=O)(=O)O)c(COP(=O)(O)O)c(C=O)c1O,Potency,[1],inactive
same,Potency,[3],inactive
same,Potency,[4],inactive
CN(C)S(=O)(=O)c1ccc2c(c1)/C(=C/c1cc3c([nH]1)CCCC3)C(=O)N2,Potency,[1],1.58 µM (active)
same,Potency,[2],inactive
same,Potency,[3],inactive
C=CCn1c(=O)c2c(nc(-c3ccc(S(=O)(=O)O)cc3)n2C)n(C)c1=O,Potency,[1],inactive
same,Potency,[2],inactive
same,Potency,[3],inactive
O=C(O)C1CCNCC1,Potency,[1],inactive
same,Potency,[2],inactive
same,Potency,[4],inactive
NOCC(=O)O,Potency,[1],inactive
same,Potency,[3],inactive
O=c1[nH]ccc2c(O)cccc12,Potency,[1],inactive
same,Potency,[2],inactive
same,Potency,[3],inactive
same,Potency,[4],inactive
O=C(O)C1=CCCN(CCON=C(c2ccccc2)c2ccccc2)C1,Potency,[1],inactive
same,Potency,[2],inactive
same,Potency,[4],inactive
O=C(O)/C(=C/c1c(C(=O)O)[nH]c2cc(Cl)cc(Cl)c12)c1ccccc1,Potency,[1],inactive
same,Potency,[2],inactive
same,Potency,[3],inactive
C[N+](C)(C)CC=O,Potency,[1],inactive
same,Potency,[2],inactive
same,Potency,[4],inactive
O=C(O)c1cc(=O)cc(C(=O)O)[nH]1,Potency,[1],3.55 µM (active)
same,Potency,[2],inactive
CCCC(=O)NCCc1c2n(c3ccc(OC)cc13)CCCc1ccccc1-2,Potency,[1],inactive
same,Potency,[4],inactive
O=C(O)c1ccccc1Nc1ccccc1,Potency,[5],inactive
same,Potency,[2],inactive
same,outcome,[6],inactive
same,Potency,[3],inactive
Cn1c(=O)c2[nH]c(-c3ccc(S(=O)(=O)O)cc3)nc2n(C)c1=O,Potency,[7],inactive
same,Potency,[2],inactive
same,Potency,[3],inactive
CCCc1c(-c2ccc(O)cc2)nn(-c2ccc(O)cc2)c1-c1ccc(O)cc1,Potency,[7],10 µM (active)
same,Potency,[3],inactive
O=[N+]([O-])c1cccc2c(Br)[nH]nc12,Potency,[5],inactive
same,Potency,[2],inactive
same,outcome,[6],inactive
CC(=O)N[C@@H](Cc1c[nH]c2ccccc12)C(=O)OCc1cc(C(F)(F)F)cc(C(F)(F)F)c1,Potency,[7],7.94 µM (active)
same,Potency,[3],inactive
same,Potency,[4],inactive
NCCCCN,Potency,[5],inactive
same,Potency,[2],inactive
same,outcome,[6],inactive
same,Potency,[3],inactive
same,Potency,[4],inactive
O=C1Cc2c([nH]c3ccc(Br)cc23)-c2ccccc2N1,Potency,[7],inactive
same,Potency,[2],0.158 µM (active)
same,Potency,[3],inactive
CC(C)NC[C@H](O)COc1ccc(CC(N)=O)cc1,Potency,[5],inactive
same,Potency,[2],inactive
same,outcome,[6],inactive
Cn1cc(C(=O)OCC2CCN(CCNS(C)(=O)=O)CC2)c2ccccc21,Potency,[7],inactive
same,activation,[8],26.2% (inactive)
same,Potency,[2],inactive
same,Potency,[4],inactive
O=C(O)c1ccccc1Nc1cccc(OCc2ccc3ccccc3n2)c1,Potency,[7],inactive and 5.01 µM (active)
same,Potency,[3],inactive
O=C(O)/C=C/c1ccc(O)c(O)c1,Potency,[5],inactive
same,Potency,[2],inactive
same,outcome,[6],inactive
same,Potency,[3],inactive

# Source: PubChem BioAssay (NCATS)
